{"source": "the OligoGym collection"}
{"target": "CEP110", "assay": "pooled miR-30 sensor sort-seq; sequence = guide strand", "settings": "shRNA"}
{"sequence": "TAACAGATTATTGTCATCCTGC", "sensor-assay potency score (higher = more potent)": 0.569}
{"sequence": "TTCTTTTTCTCTAACTCTCGGA", "sensor-assay potency score (higher = more potent)": -0.414}
{"sequence": "TTCATCTGCAATCTCAACTTGC", "sensor-assay potency score (higher = more potent)": 0.351}
{"sequence": "TAGTTGTATAGCTTCTTCCAGT", "sensor-assay potency score (higher = more potent)": -0.43}
{"sequence": "TTTCTCAATTTCTAGGACCTGT", "sensor-assay potency score (higher = more potent)": -0.0728}
{"sequence": "TAAACCAAAAACTTGCTCCTGA", "sensor-assay potency score (higher = more potent)": 0.902}
{"sequence": "TTTCTTTCTGTCAAGAACTGGT", "sensor-assay potency score (higher = more potent)": -0.248}
{"sequence": "TTGCATTGCTGAAATGTCGTTA", "sensor-assay potency score (higher = more potent)": 0.524}
{"sequence": "TTTATGGTCTTGATAGTCCAAA", "sensor-assay potency score (higher = more potent)": -1.01}
{"sequence": "TTGTAGTCTACCACTCAACTGC", "sensor-assay potency score (higher = more potent)": 0.0361}
{"sequence": "TAGTCTACCACTCAACTGCTTG", "sensor-assay potency score (higher = more potent)": -1.16}
{"sequence": "TTATGTTTAGACATCTGCCTTA", "sensor-assay potency score (higher = more potent)": 0.679}
{"target": "CEP55", "assay": "pooled miR-30 sensor sort-seq; sequence = guide strand", "settings": "shRNA"}
{"sequence": "TTAACAATTTTAGCTAAGCAGA", "sensor-assay potency score (higher = more potent)": -1.37}
{"sequence": "TCTTTGTGAATACAACAGCTGA", "sensor-assay potency score (higher = more potent)": -0.875}
{"sequence": "TTTGTGAATACAACAGCTGATT", "sensor-assay potency score (higher = more potent)": -0.95}
{"sequence": "TAAATTGTGAACTTCTTTTTGG", "sensor-assay potency score (higher = more potent)": -0.104}
{"sequence": "TTTCTTCATATTTTCTTCGAAA", "sensor-assay potency score (higher = more potent)": -1.41}
{"sequence": "TTGATAAGCATTCTTCTCCTTC", "sensor-assay potency score (higher = more potent)": 0.207}
{"sequence": "TAACCCATTAGCAATAACCTGA", "sensor-assay potency score (higher = more potent)": -0.42}
